The list is not random: actives were taken first. Their share in the collection is about 6.7%.
C diff HTS = inhibitors of Clostridium difficile growth | Clostridium difficile clinical isolate growth, OD600, 24 h; active compounds read low | growth activity, negative = inhibition, % at 16 µg/mL (by protocol) | 86,000 tested, 0.25% active | AID 1259249;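 active = mean growth activity at or below -80% and every replicate also at or below -80%; inconclusive = mean at or below -80% but some replicate above -80%; inactive = mean growth activity above -80%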
T cruzi growth-1 = blocks T. cruzi growth in NIH3T3 culture; inhibition, % at 8.34 µM; 77,000 tested, 5.9% active; T. cruzi beta-gal in NIH3T3, GalScreen luminescence, 90 h;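 active = mean inhibition above about 93%, with at least 55% of replicates each passing it, limit read from the data, passing the limit was not always enough; inconclusive = only one of those two conditions holds; inactive = neither condition holds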
Pf Dd2 growth = P. falciparum Dd2 growth inhibition. SYBR Green, 72 h; active compounds read low. activity change, % at 10 µM. 94,000 tested, 2.3% active. AID 1159554; in the data active = activity change below about -80%; inconclusive = no clear call, values can overlap the other calls
T cruzi growth-2 = blocks T. cruzi growth in NIH3T3 host cells | shares compounds with T cruzi growth-1 | T. cruzi beta-gal in NIH3T3, GalScreen luminescence, 90 h | inhibition, % at 8.35 µM | 5,600 tested, 72% active;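 active = mean replicate inhibition above about 95% and at least 55% of replicates individually reaching it, limit read from the data; inconclusive = only one of the two criteria is met; inactive = neither criterion is met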
T cruzi growth-3 = blocks T. cruzi growth in NIH3T3 host cells | T. cruzi beta-gal in NIH3T3, GalScreen luminescence, 90 h | inhibition, % at 2.09 µM | shares compounds with T cruzi growth-1 | 5,600 tested, 21% active;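 active = mean inhibition above about 95%, with at least 55% of replicates also reaching it, limit read from the data; inconclusive = meets just one of the two conditions; inactive = meets neither condition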
NIH3T3 tox = kills mouse NIH/3T3 fibroblasts. shares compounds with T cruzi growth-1. NIH/3T3 viability, CellTiter-Glo ATP luminescence, 90 h. cytotoxicity (signal decrease), % at 8.35 µM. 5,600 tested, 14% active. AID 651742;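 active = mean signal decrease across replicates above about 35% based on untreated-well scatter, with enough replicates individually passing, limit read from the data; inconclusive = no rule stated though some were filed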
NIH3T3 tox 2 = NIH/3T3 (mouse) viability loss; inhibition, % at 24.9 µM; NIH/3T3 viability, CellTiter-Glo ATP luminescence, 90 h; shares compounds with T cruzi growth-1; 5,600 tested, 56% active;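 active = mean loss of cell viability signal at or above a set limit, and enough replicates individually reaching it; inconclusive = meets only the mean limit or only the replicate share; inactive = meets neither condition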
Numbers stand for hits; 0 = inactive; ? = inconclusive; - = no result given; + = active, no number.

SMILES	C diff HTS	T cruzi growth-1	Pf Dd2 growth	T cruzi growth-2	T cruzi growth-3	NIH3T3 tox	NIH3T3 tox 2
C[C@H]1CN([C@@H](C)CO)S(=O)(=O)c2ccc(C#Cc3ccccc3F)cc2O[C@@H]1CN(C)C(=O)Cc1ccccc1	0	121	0	106	107	0	103
COc1ccc(NC(=O)N(C)C[C@H]2Oc3c(NS(=O)(=O)c4ccc(F)cc4)cccc3C(=O)N([C@H](C)CO)C[C@H]2C)cc1	0	0	0	-	-	-	-
CC(C)NC(=O)N1CC2(C1)[C@@H](c1ccccc1)[C@@H](CO)N2C(=O)C1CCCCC1	0	-	0	-	-	-	-
Cc1ccc(S(=O)(=O)Nc2ccc3c(c2)C(=O)N([C@H](C)CO)C[C@H](C)[C@H](CN(C)C(=O)Nc2ccc(C(F)(F)F)cc2)OCCCC[C@@H](C)O3)cc1	0	103.3	0	104.4	0	40.0	47.9
C[C@@H]1CCCCO[C@@H](CN(C)Cc2ccc3c(c2)OCO3)[C@H](C)CN([C@@H](C)CO)C(=O)c2cc(NC(=O)Nc3ccc(C(F)(F)F)cc3)ccc2O1	0	?	0	99	111	0	53
C[C@H](CO)N1C[C@H](C)[C@@H](CN(C)Cc2ccc3c(c2)OCO3)Oc2ccc(NS(=O)(=O)c3ccccc3)cc2C1=O	-	0	0	-	-	-	-
O=C(C1CCC1)N1CCCCN2[C@H](CO)[C@H](c3ccc(C#CC4(O)CCCC4)cc3)[C@@H]2C1	0	?	0	99	0	0	39
CCCCCCc1nc(-c2ccc(OC)nc2)c(C)c2c1[Si](C(C)C)(C(C)C)OC2	0	-	-	-	-	-	-
C/C=C/c1ccc([C@@H]2[C@@H](CO)N(S(C)(=O)=O)C23CN(C(=O)CC)C3)cc1	0	-	0	-	-	-	-
Cc1ccccc1S(=O)(=O)N1[C@H](C#N)[C@@H](c2ccccc2)[C@H]1CO	0	0	0	-	-	-	-
CCOC(=O)N(C)C[C@@H]1OCc2ccccc2-c2ccccc2C(=O)N([C@@H](C)CO)C[C@H]1C	-	0	0	-	-	-	-
C[C@H]1CN([C@@H](C)CO)C(=O)c2cccc(NS(C)(=O)=O)c2O[C@@H]1CN(C)S(=O)(=O)c1cccs1	-	?	0	0	0	0	48.1
C[C@@H]1CCCCO[C@@H](CN(C)S(C)(=O)=O)[C@H](C)CN([C@H](C)CO)C(=O)c2cc(NC(=O)Nc3ccc(F)cc3)ccc2O1	0	0	0	-	-	-	-
C[C@H](CO)N1C[C@H](C)[C@H](CN(C)Cc2ccccc2)OCCCC[C@H](C)Oc2ccc(NS(=O)(=O)c3ccc(Cl)cc3)cc2C1=O	0	107	0	?	?	?	104
C[C@@H]1CCCCO[C@@H](CN(C)S(=O)(=O)c2ccc(F)cc2)[C@H](C)CN([C@@H](C)CO)C(=O)c2cc(NC(=O)NC3CCCCC3)ccc2O1	0	0	0	-	-	-	-
O=C(NC1CCCCC1)N1CC(=O)N2[C@H](CO)[C@@H](c3ccc(-c4cccc(F)c4)cc3)[C@@H]2C1	0	-	0	-	-	-	-
O=C(O)C[C@H]1CC[C@@H](NC(=O)c2ccccc2F)[C@H](CO)O1	0	-	0	-	-	-	-
C[C@@H]1CN([C@H](C)CO)C(=O)Cc2cc(NC(=O)Nc3ccc(F)cc3)ccc2O[C@H]1CN(C)CC1CC1	0	0	0	-	-	-	-
CC1C=NC(S(=O)(=O)N2CC[C@@H]3[C@@H](CO)N(C)c4ccc(-c5cccc(F)c5)cc4[C@@H]32)=N1 (stereo partly drawn)	0	103	0	104	0	0	0
CCc1cnc(N2[C@@H](C#N)[C@H](c3ccc(-c4cccc(F)c4)cc3)[C@@H]2CO)s1	0	0	0	-	-	-	-
C[C@@H]1CCCCO[C@@H](CN(C)S(=O)(=O)c2ccc(Cl)cc2)[C@@H](C)CN([C@@H](C)CO)C(=O)c2cc(NC(=O)C3CCCCC3)ccc2O1	0	108	-81	108	0	0	?
CO[C@H]1CN(C)C(=O)c2ccc(NS(=O)(=O)c3cccc(Cl)c3)cc2OC[C@@H](C)NC[C@@H]1C	-	97	0	0	0	0	0
COc1cccc(C#Cc2ccc([C@H]3[C@H](C#N)N(C(=O)C4CCCC4)[C@H]3CO)cc2)c1	0	-	0	-	-	-	-
COc1cccc(C#Cc2cnc3c(c2)C(=O)N([C@@H](C)CO)C[C@H](C)[C@@H](CN(C)C(=O)C2CCCCC2)O3)c1	0	117.0	-86.4	107.3	0	0	0
O=C(c1ccccn1)N1CC2(C1)[C@H](c1ccccc1)[C@@H](CO)N2C(=O)C1CCCC1	0	-	0	-	-	-	-
SMILES	C diff HTS	T cruzi growth-1	Pf Dd2 growth	T cruzi growth-2	T cruzi growth-3	NIH3T3 tox	NIH3T3 tox 2
CC(C)NC(=O)N(C)C[C@@H]1Oc2ccc(NC(=O)Nc3ccc(C(F)(F)F)cc3)cc2C(=O)N([C@H](C)CO)C[C@@H]1C	0	0	0	-	-	-	-
Cc1cccc(S(=O)(=O)N2CC[C@@H]3[C@@H](CO)Nc4ccc(C#Cc5ccc(F)cc5)cc4[C@@H]32)c1	0	0	0	-	-	-	-
Cc1noc(C)c1S(=O)(=O)Nc1ccc2c(c1)C(=O)N([C@@H](C)CO)C[C@@H](C)[C@H](CN(C)Cc1ccc(C(=O)O)cc1)OCCCC[C@@H](C)O2	0	0	0	-	-	-	-
C[C@H](CO)N1C[C@H](C)[C@H](CN(C)S(=O)(=O)c2cccs2)Oc2ncc(C#Cc3ccc(C(F)(F)F)cc3)cc2C1=O	-	0	0	-	-	-	-
C/C=C/c1ccc([C@@H]2[C@H](CO)N(C(C)=O)C23CN(C(=O)NC2CCCC2)C3)cc1	0	-	0	-	-	-	-
CN1c2ccc(Br)cc2[C@@H]2[C@@H](CCN2S(=O)(=O)c2ccccc2)[C@@H]1CO	0	0	0	-	-	-	-
C[C@H]1CN([C@@H](C)CO)S(=O)(=O)c2ccc(/C=C/c3ccccc3)cc2O[C@H]1CN(C)C(=O)Nc1cccc(F)c1	0	123	0	106	103	39	38
COc1ccc2c3c([nH]c2c1)[C@@H](CO)N(S(C)(=O)=O)CC31CCN(C(=O)Nc2ccccc2)CC1	0	-	0	-	-	-	-
N#C[C@H]1[C@H](c2ccc(C#Cc3ccccc3F)cc2)[C@H](CO)N1C(=O)C1CCCC1	0	-	0	-	-	-	-
Cc1ccc(S(=O)(=O)Nc2ccc3c(c2)C(=O)N([C@H](C)CO)C[C@H](C)[C@H](CN(C)C(=O)Nc2ccc(C(F)(F)F)cc2)OCCCC[C@H](C)O3)cc1	0	100.6	0	100.6	115.8	0	0
CN(C)CC(=O)N1CC2(C1)[C@H](c1ccccc1)[C@@H](CO)N2C(=O)C1CCC1	0	-	0	-	-	-	-
COc1ccccc1-c1ccc([C@H]2[C@@H](CO)N3CCCCN(C(=O)NC4CCCC4)C[C@H]23)cc1	0	0	0	-	-	-	-
C[C@@H]1CCCCO[C@@H](CN(C)C(=O)Nc2ccc(C(F)(F)F)cc2)[C@@H](C)CN([C@H](C)CO)C(=O)c2cc(NC(=O)CCCCCC(=O)Nc3ccccc3N)ccc2O1	0	0	0	-	-	-	-

Bioassay records from PubChem.
